Source: PubChem BioAssay (EPA / NIEHS)
Results filed as inconclusive are left out. Activity calls are given as the source filed them. Rule for the calls: active = hit-call score of the fitted dose curve at least 0.9, where 1 is the maximum; inconclusive = response in the unintended direction; inactive = score below 0.9.

target: chimpanzee Androgen Receptor (AR), AR (gene 747460) (UniProt O97775); assay: NVS_NR_cAR: NovaScreen (NVS) Nuclear Receptor Binding Assay for chimpanzee Androgen Receptor (AR) (AID 2283346);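 note: a loss of bound radioligand signal versus DMSO counts as binding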
Sequence (O97775 whole entry, looked up): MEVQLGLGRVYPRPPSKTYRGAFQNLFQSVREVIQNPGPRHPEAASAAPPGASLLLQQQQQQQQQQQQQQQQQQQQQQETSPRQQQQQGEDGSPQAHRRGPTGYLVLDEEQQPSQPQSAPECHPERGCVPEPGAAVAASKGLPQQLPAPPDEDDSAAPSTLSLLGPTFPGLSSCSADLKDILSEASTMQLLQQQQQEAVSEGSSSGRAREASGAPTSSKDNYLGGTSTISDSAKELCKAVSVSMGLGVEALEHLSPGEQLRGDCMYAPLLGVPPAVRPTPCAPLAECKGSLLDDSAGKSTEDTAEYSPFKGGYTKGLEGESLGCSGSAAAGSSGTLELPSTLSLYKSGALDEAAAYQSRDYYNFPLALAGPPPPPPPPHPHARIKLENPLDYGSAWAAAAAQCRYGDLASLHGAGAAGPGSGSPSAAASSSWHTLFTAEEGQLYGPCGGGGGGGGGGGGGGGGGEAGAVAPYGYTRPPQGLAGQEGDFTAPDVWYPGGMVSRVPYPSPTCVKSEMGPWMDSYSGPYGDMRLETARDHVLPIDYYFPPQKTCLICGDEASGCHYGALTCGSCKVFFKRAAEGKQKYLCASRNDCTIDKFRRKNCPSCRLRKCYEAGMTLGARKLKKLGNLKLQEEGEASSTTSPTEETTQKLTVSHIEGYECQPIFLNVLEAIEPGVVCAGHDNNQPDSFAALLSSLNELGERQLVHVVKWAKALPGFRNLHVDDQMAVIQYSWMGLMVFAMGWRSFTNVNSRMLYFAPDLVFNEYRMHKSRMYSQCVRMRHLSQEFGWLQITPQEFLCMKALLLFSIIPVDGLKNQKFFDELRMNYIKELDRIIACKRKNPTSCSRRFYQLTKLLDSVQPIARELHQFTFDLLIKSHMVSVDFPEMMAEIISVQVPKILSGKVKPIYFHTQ
Procedure: NVS_NR_cAR is a biochemical, single-readout assay that uses extracted gene-proteins from Sf9/Sf21 in a cell-free assay. Measurements were taken 72 hours after chemical dosing in a 96-well plate.NVS_NR_cAR is one of one assay component(s) measured or calculated from the NVS_NR_cAR assay. It is designed to make measurements of radioligand binding, a form of binding reporter, as detected with scintillation counting signals by Lysate-based radiodetection technology.Data from the assay component NVS_NR_cAR was analyzed into 1 assay endpoint. This assay endpoint, NVS_NR_cAR, was analyzed in the positive analysis fitting direction relative to DMSO as the negative control and baseline of activity. Using a type of binding reporter, loss-of-signal activity can be used to understand changes in the binding as they relate to the gene AR. Furthermore, this assay endpoint can be referred to as a primary readout, because the performed assay has only produced 1 assay endpoint. To generalize the intended target to other relatable targets, this assay endpoint is annotated to the nuclear receptor intended target family, where the subfamily is steroidal.
Binding assays used specific radioligands (tritiated, iodinated) with non-radioactive competitive displacement ligands in agonist or antagonist protocols (as indicated) and various reference compounds and inhibitors to titrate specific binding to receptors and transporters. Most enzyme assays (CYPs, kinases, phosphatases, proteases, HDACs) used recombinant protein and specific substrates (fluorescence mostly, some colorimetric and radioactive) and inhibitors, followed by a biochemical separation of substrate and product. All assays for the biochemical HTS were initially run in duplicate at a single concentration (10 uM for CYP450 assays and 25 uM for all others). […] Each assay was run with positive and negative controls, and concurrent controls on every plate. The follow-up (secondary) screen tested active chemical-pairs in concentration series, as well as a few additional assays not tested in the primary screen, some selected negative inactives, and several cases re-run in the concentration series for confirmatory purposes.

AC50, active:
OCc1cccc(Oc2ccccc2)c1 25 µM
BrCc1cccc(Oc2ccccc2)c1 25 µM
CCOc1ccc(N=Nc2ccc(C=Cc3ccc(N=Nc4ccc(OCC)cc4)cc3S(=O)(=O)O)c(S(=O)(=O)O)c2)cc1 17.7 µM
Oc1ccc2cc(SSc3ccc4cc(O)ccc4c3)ccc2c1 31.9 µM
Cc1cc(=O)oc2cc(N(C)C)ccc12 6.8 µM
C=C1CC[C@H](O)C/C1=C/C=C1\CCC[C@]2(C)[C@@H]([C@H](C)/C=C/[C@H](C)C(C)C)CC[C@@H]12 28.4 µM
CCCCCCCCC=CCCCCCCCC1=NCCN1CCO 35.8 µM
Cc1ccc(S(=O)(=O)Oc2ccc(N=Nc3ccc(-c4ccc(N=Nc5c(O)ccc6cc(S(=O)(=O)O)cc(S(=O)(=O)O)c56)c(C)c4)cc3C)cc2)cc1 5.44 µM
Oc1c(Cl)cc(Cl)c(Cl)c1Cc1c(O)c(Cl)cc(Cl)c1Cl 5 µM
O=C1OC[C@H](Cc2cccc(O)c2)[C@H]1Cc1cccc(O)c1 4.16 µM
COc1ccc(N=Nc2cc(C)c(N=Nc3ccc(S(=O)(=O)O)cc3)cc2OC)cc1 25 µM
COc1ccc(OC)c(N=Nc2c(O)ccc3ccccc23)c1 2.85 µM
O=C(Nc1ccc2c(O)c(N=Nc3ccc(N=Nc4ccc(S(=O)(=O)O)cc4)cc3)c(S(=O)(=O)O)cc2c1)c1ccccc1 40.6 µM

outcome, inactive:
CN1CCOCC1
Nc1ccccc1[N+](=O)[O-]
CCc1cc(C(C)(C)C)c(O)c(C(C)(C)C)c1
C=C(C)[C@H]1CC=C(C)C(=O)C1
CCOC(=O)c1ccc(N)cc1
O=CCc1ccccc1
Nc1ccc(N)c2c1C(=O)c1ccccc1C2=O
